# Laboratory results taken from PubChem BioAssay (EPA / NIEHS).
# “And” between values parts separate entries of the source, which are not always exact repeats. Equal values may be shown once. Records with an inconclusive call do not appear. The source made the active and inactive calls. How the source made its calls: active means hit-call score of the fitted dose curve at least 0.9, where 1 is the maximum; inconclusive means response in the unintended direction; inactive means score below 0.9.
# Target: human AMP-activated Protein Kinase, alpha 1 (AMPKa1), PRKAA1 (gene 5562) (UniProt Q13131)
# Assay: NVS_ENZ_hAMPKa1: NovaScreen (NVS) Enzymatic Assay for human AMP-activated Protein Kinase, alpha 1 (AMPKa1) (AID 2283130)
# Experimental: NVS_ENZ_hAMPKa1 is a biochemical, single-readout assay that uses extracted gene-proteins in a cell-free assay. Measurements were taken 1 hour after chemical dosing in a 384-well plate.NVS_ENZ_hAMPKa1 is one of one assay component(s) measured or calculated from the NVS_ENZ_hAMPKa1 assay. It is designed to make measurements of enzyme activity, a form of enzyme reporter, as detected with fluorescence intensity signals by Fluorescence and electrophoretic mobility shift technology.Data from the assay component NVS_ENZ_hAMPKa1 was analyzed into 1 assay endpoint. This assay endpoint, NVS_ENZ_hAMPKa1, was analyzed in the positive analysis fitting direction relative to DMSO as the negative control and baseline of activity. Using a type of enzyme reporter, loss-of-signal activity can be used to understand changes in the enzymatic activity as they relate to the gene PRKAA1. Furthermore, this assay endpoint can be referred to as a primary readout, because this assay has produced multiple assay endpoints where this one serves a enzymatic activity function. To generalize the intended target to other relatable targets, this assay endpoint is annotated to the kinase intended target family, where the subfamily is serine/threonine kinase.
# (§1) Binding assays used specific radioligands (tritiated, iodinated) with non-radioactive competitive displacement ligands in agonist or antagonist protocols (as indicated) and various reference compounds and inhibitors to titrate specific binding to receptors and transporters. Most enzyme assays (CYPs, kinases, phosphatases, proteases, HDACs) used recombinant protein and specific substrates (fluorescence mostly, some colorimetric and radioactive) and inhibitors, followed by a biochemical separation of substrate and product. All assays for the biochemical HTS were initially run in duplicate at a single concentration (10 uM for CYP450 assays and 25 uM for all others). […]
# human AMP-activated Protein Kinase, alpha 1 (AMPKa1), PRKAA1 (gene 5562), sequence (Q13131 whole entry, looked up): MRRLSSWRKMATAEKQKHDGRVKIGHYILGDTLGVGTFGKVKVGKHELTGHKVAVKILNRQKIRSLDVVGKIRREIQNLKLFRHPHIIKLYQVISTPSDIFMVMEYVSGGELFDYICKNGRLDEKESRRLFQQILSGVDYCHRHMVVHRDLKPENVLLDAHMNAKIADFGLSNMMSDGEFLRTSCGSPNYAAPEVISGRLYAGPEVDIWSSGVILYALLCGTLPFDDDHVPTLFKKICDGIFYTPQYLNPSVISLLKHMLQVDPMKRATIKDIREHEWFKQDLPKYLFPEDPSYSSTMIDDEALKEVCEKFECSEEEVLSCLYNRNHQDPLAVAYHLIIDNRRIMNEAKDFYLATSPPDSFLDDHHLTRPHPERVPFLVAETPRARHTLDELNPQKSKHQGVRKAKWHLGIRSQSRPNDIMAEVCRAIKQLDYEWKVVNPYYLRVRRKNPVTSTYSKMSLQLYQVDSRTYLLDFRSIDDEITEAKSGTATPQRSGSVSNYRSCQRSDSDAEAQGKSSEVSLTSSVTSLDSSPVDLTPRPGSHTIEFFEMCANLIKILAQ
Compound,AC50,outcome
CN(C)[C@@H]1C(=O)C(C(N)=O)=C(O)[C@@]2(O)C(=O)C3=C(O)c4c(O)cccc4[C@@](C)(O)[C@H]3[C@H](O)[C@@H]12,2.4 µM (active),–
Cc1cc(C2CC2)nc(Nc2ccccc2)n1,–,inactive
CC[C@H](C)[C@H]1O[C@]2(C=C[C@@H]1C)C[C@@H]1C[C@@H](C/C=C(\C)[C@@H](O[C@H]3C[C@H](OC)[C@@H](O[C@H]4C[C@H](OC)[C@@H](NC)[C@H](C)O4)[C@H](C)O3)[C@@H](C)/C=C/C=C3\CO[C@@H]4[C@H](O)C(C)=C[C@@H](C(=O)O1)[C@]34O)O2,14.6 µM (active),–

# Target: Caspase-1 (Homo sapiens) (UniProt P29466)
# Assay: NVS_ENZ_hCASP1: NovaScreen (NVS) Enzymatic Assay for human Caspase 1 (CASP1) (AID 2283132)
# Experimental: (§2) NVS_ENZ_hCASP1 is a biochemical, single-readout assay that uses extracted gene-proteins from E. coli in a cell-free assay. Measurements were taken 1 hour after chemical dosing in a 96-well plate.NVS_ENZ_hCASP1 is one of one assay component(s) measured or calculated from the NVS_ENZ_hCASP1 assay. It is designed to make measurements of enzyme activity, a form of enzyme reporter, as detected with fluorescence intensity signals by Fluorescence technology.Data from the assay component NVS_ENZ_hCASP1 was analyzed into 1 assay endpoint. This assay endpoint, NVS_ENZ_hCASP1, was analyzed in the positive analysis fitting direction relative to DMSO as the negative control and baseline of activity. Using a type of enzyme reporter, loss-of-signal activity can be used to understand changes in the enzymatic activity as they relate to the gene CASP1. Furthermore, this assay endpoint can be referred to as a primary readout, because this assay has produced multiple assay endpoints where this one serves a enzymatic activity function. To generalize the intended target to other relatable targets, this assay endpoint is annotated to the protease intended target family, where the subfamily is cysteine protease.
# Binding assays used specific radioligands (tritiated, iodinated) with non-radioactive competitive displacement ligands in agonist or antagonist protocols (as indicated) and various reference compounds and inhibitors to titrate specific binding to receptors and transporters. Most enzyme assays (CYPs, kinases, phosphatases, proteases, HDACs) used recombinant protein and specific substrates (fluorescence mostly, some colorimetric and radioactive) and inhibitors, followed by a biochemical separation of substrate and product. All assays for the biochemical HTS were initially run in duplicate at a single concentration (10 uM for CYP450 assays and 25 uM for all others). Assay-chemical combinations meeting a pre-defined threshold (e.g., 30% inhibition and other criteria defined below) were then run in singleton concentration-response format with maximum concentration of 20 uM for CYPs and 50 uM for all others. Each assay was run with positive and negative controls, and concurrent controls on every plate. The follow-up (secondary) screen tested active chemical-pairs in concentration series, as well as a few additional assays not tested in the primary screen, some selected negative inactives, and several cases re-run in the concentration series for confirmatory purposes.
# Caspase-1 (Homo sapiens), sequence (P29466 whole entry, looked up): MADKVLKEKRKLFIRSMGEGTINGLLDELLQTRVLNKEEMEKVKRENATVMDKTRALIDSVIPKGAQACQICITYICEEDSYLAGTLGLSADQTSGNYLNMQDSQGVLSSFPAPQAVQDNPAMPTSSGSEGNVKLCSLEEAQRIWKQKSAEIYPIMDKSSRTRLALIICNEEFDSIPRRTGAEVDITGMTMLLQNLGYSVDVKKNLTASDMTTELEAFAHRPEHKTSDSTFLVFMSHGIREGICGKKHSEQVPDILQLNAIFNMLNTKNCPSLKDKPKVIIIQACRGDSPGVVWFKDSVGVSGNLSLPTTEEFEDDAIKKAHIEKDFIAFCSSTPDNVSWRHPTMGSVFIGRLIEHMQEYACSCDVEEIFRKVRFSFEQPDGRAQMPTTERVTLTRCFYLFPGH
Compound,outcome,AC50
S=C1NCCN1,inactive,–
CN(C)[C@@H]1C(=O)C(C(N)=O)=C(O)[C@@]2(O)C(=O)C3=C(O)c4c(O)cccc4[C@@](C)(O)[C@H]3[C@H](O)[C@@H]12,–,11.6 µM (active)
Cc1cc(C2CC2)nc(Nc2ccccc2)n1,inactive,–
C#CC(C)(C)NC(=O)c1cc(Cl)cc(Cl)c1,inactive,–
CSc1nc(NC(C)C)nc(NC(C)C)n1,inactive,–
CC(C)[C@H](C(=O)O[C@H](C#N)c1cccc(Oc2ccccc2)c1)c1ccc(Cl)cc1,inactive,–

# Target: human Caspase 2 (CASP2), CASP2 (gene 835) (UniProt P42575)
# Assay: NVS_ENZ_hCASP2: NovaScreen (NVS) Enzymatic Assay for human Caspase 2 (CASP2) (AID 2283135)
# Experimental: as §2, with “NVS_ENZ_hCASP2” for “NVS_ENZ_hCASP1”, “plate.NVS_ENZ_hCASP2” for “plate.NVS_ENZ_hCASP1”, “NVS_ENZ_hCASP2,” for “NVS_ENZ_hCASP1,”, “CASP2.” for “CASP1.”
# as §1
# human Caspase 2 (CASP2), CASP2 (gene 835), sequence (P42575 whole entry, looked up): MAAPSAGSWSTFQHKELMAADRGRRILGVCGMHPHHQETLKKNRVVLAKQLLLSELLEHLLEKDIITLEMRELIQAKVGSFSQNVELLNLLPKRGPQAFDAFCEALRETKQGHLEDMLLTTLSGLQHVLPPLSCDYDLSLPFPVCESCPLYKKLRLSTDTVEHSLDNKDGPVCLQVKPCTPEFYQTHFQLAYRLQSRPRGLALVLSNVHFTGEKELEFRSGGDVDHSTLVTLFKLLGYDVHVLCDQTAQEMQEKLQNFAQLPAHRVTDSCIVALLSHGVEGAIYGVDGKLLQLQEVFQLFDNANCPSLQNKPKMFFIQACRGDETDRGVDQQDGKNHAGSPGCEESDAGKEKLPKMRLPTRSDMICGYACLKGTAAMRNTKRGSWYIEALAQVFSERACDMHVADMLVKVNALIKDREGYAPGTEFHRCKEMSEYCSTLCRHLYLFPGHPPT
Compound,outcome,AC50
S=C1NCCN1,inactive,–
CN(C)[C@@H]1C(=O)C(C(N)=O)=C(O)[C@@]2(O)C(=O)C3=C(O)c4c(O)cccc4[C@@](C)(O)[C@H]3[C@H](O)[C@@H]12,–,10.8 µM (active)
O=c1ccc(=O)[nH][nH]1,inactive,–

# Target: human Caspase 5 (CASP5), CASP5 (gene 838) (UniProt P51878)
# Assay: NVS_ENZ_hCASP5: NovaScreen (NVS) Enzymatic Assay for human Caspase 5 (CASP5) (AID 2283137)
# Summary of the method: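 Caspase 5 enzyme activity, detected as fluorescence signal loss, is measured in a biochemical format using E. coli-expressed protein. Reading occurs 2 hours post-dosing. Screening runs at 25 uM, with confirmed actives titrated to 50 uM maximum.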
# human Caspase 5 (CASP5), CASP5 (gene 838), sequence (P51878 whole entry, looked up): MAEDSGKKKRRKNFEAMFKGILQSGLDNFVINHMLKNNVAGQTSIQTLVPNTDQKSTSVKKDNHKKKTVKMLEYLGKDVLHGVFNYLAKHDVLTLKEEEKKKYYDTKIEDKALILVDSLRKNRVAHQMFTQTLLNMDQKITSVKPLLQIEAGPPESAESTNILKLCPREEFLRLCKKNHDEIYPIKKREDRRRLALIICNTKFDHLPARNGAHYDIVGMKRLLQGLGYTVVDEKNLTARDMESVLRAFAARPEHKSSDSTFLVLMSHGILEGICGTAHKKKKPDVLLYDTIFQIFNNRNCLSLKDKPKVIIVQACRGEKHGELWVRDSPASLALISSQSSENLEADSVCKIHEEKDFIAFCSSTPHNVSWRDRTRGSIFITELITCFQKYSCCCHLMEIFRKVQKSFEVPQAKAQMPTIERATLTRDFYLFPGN
Compound,outcome,AC50
Cc1ccn2nc(S(=O)(=O)Nc3c(F)cccc3F)nc2n1,inactive,–
S=C1NCCN1,inactive,–
CN(C)[C@@H]1C(=O)C(C(N)=O)=C(O)[C@@]2(O)C(=O)C3=C(O)c4c(O)cccc4[C@@](C)(O)[C@H]3[C@H](O)[C@@H]12,–,5.15 µM (active) and 683 nM (active)
CC[C@H](C)[C@H]1O[C@]2(C=C[C@@H]1C)C[C@@H]1C[C@@H](C/C=C(\C)[C@@H](O[C@H]3C[C@H](OC)[C@@H](O[C@H]4C[C@H](OC)[C@@H](NC)[C@H](C)O4)[C@H](C)O3)[C@@H](C)/C=C/C=C3\CO[C@@H]4[C@H](O)C(C)=C[C@@H](C(=O)O1)[C@]34O)O2,inactive,–

# Target: human AKT serine/threonine Kinase 1 (AKT1), AKT1 (gene 207) (UniProt P31749)
# Assay: NVS_ENZ_hAKT1: NovaScreen (NVS) Enzymatic Assay for human AKT serine/threonine Kinase 1 (AKT1) (AID 2283138)
# Summary of the method: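 A biochemical assay with recombinant enzyme and specific substrate, read by fluorescence intensity with mobility-shift separation 1 hour after dosing. Actives from 25 uM duplicate screening were titrated up to 50 uM against DMSO baseline.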
# human AKT serine/threonine Kinase 1 (AKT1), AKT1 (gene 207), sequence (P31749 whole entry, looked up): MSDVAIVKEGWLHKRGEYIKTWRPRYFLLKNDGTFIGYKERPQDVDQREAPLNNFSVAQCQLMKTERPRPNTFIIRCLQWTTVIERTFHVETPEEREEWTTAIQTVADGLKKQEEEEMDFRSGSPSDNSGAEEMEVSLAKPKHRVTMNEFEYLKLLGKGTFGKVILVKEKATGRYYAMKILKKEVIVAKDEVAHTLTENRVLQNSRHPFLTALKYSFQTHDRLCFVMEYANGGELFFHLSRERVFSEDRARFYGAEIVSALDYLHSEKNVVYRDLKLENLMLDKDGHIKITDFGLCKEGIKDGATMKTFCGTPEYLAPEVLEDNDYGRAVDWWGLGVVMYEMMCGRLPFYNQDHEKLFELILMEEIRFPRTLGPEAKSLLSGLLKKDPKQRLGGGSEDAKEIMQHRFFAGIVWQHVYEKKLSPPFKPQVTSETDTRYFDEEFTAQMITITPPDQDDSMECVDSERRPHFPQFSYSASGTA
row,Compound,outcome
1,S=C1NCCN1,inactive
2,Nc1c(Cl)cc([N+](=O)[O-])cc1Cl,inactive
3,CCCCOC(=O)c1ccccc1C(=O)O,inactive
4,CCOP(=O)(SC(C)CC)N1CCSC1=O (stereo not given),inactive

# Target: Caspase-3 (Homo sapiens) (UniProt P42574)
# Assay: NVS_ENZ_hCASP3: NovaScreen (NVS) Enzymatic Assay for human Caspase 3 (CASP3) (AID 2283139)
# Summary of the method: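 Single-concentration screening at 25 uM in duplicate, with concentration-response follow-up to a 50 uM maximum for chemicals passing the threshold. Caspase-3 (human, E. coli-expressed) activity was read as substrate fluorescence after 1 h, with loss of signal relative to DMSO.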
# Caspase-3 (Homo sapiens), sequence (P42574 whole entry, looked up): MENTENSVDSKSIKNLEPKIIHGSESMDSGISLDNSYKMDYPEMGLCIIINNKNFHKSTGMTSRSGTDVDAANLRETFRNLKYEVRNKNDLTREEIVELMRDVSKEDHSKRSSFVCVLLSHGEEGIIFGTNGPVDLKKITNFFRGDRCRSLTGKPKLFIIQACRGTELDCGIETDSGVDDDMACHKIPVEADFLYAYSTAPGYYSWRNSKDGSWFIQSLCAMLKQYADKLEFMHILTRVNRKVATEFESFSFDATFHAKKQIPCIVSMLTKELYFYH
Compound,outcome,AC50
CCOP(=S)(OCC)SCCSCC,inactive,–
COP(=O)(NC(C)=O)SC (stereo not given),inactive,–
CC[C@H](C)[C@H]1O[C@]2(C=C[C@@H]1C)C[C@@H]1C[C@@H](C/C=C(\C)[C@@H](O[C@H]3C[C@H](OC)[C@@H](O[C@H]4C[C@H](OC)[C@@H](NC)[C@H](C)O4)[C@H](C)O3)[C@@H](C)/C=C/C=C3\CO[C@@H]4[C@H](O)C(C)=C[C@@H](C(=O)O1)[C@]34O)O2,inactive,–
COc1ccc(C(=CC(=O)N2CCOCC2)c2ccc(Cl)cc2)cc1OC,inactive,–
CC(C)=CC1C(C(=O)OCN2C(=O)C3=C(CCCC3)C2=O)C1(C)C (stereo not given),–,18.1 µM (active)

# Target: human Beta-secretase (BACE), BACE1 (gene 23621) (UniProt P56817)
# Assay: NVS_ENZ_hBACE: NovaScreen (NVS) Enzymatic Assay for human Beta-secretase (BACE) (AID 2283140);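 further: hits are inhibitors that reduce fluorescent substrate signal versus DMSO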
# Summary of the method: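 Enzyme activity of SF9-produced BACE1 is measured cell-free by fluorescence, 1 hour post dosing, normalised to DMSO. Screening used 25 uM in duplicate, with concentration-response follow-up for actives.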
# human Beta-secretase (BACE), BACE1 (gene 23621), sequence (P56817 whole entry, looked up): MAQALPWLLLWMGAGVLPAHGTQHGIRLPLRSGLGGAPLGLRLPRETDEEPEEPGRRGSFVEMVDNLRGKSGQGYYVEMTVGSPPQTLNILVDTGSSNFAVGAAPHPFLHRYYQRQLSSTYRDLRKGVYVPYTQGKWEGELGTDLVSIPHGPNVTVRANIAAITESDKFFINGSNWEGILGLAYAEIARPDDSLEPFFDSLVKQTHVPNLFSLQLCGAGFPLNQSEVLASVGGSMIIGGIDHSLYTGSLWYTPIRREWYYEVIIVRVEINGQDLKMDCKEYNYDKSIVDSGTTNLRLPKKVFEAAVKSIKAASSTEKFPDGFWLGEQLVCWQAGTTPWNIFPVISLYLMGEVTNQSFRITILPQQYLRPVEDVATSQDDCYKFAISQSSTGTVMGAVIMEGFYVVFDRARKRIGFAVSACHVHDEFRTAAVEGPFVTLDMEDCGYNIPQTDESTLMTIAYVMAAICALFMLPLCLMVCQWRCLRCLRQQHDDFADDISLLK
Compound,outcome,AC50
S=C1NCCN1,inactive,–
CN(C)[C@@H]1C(=O)C(C(N)=O)=C(O)[C@@]2(O)C(=O)C3=C(O)c4c(O)cccc4[C@@](C)(O)[C@H]3[C@H](O)[C@@H]12,–,12.6 µM (active) and 7.9 µM (active)
CC[C@H](C)[C@H]1O[C@]2(C=C[C@@H]1C)C[C@@H]1C[C@@H](C/C=C(\C)[C@@H](O[C@H]3C[C@H](OC)[C@@H](O[C@H]4C[C@H](OC)[C@@H](NC)[C@H](C)O4)[C@H](C)O3)[C@@H](C)/C=C/C=C3\CO[C@@H]4[C@H](O)C(C)=C[C@@H](C(=O)O1)[C@]34O)O2,–,9.68 µM (active)
CCCCOC(=O)c1ccccc1C(=O)O,inactive,–
CON=C(C(=O)OC)c1ccccc1CON=C(C)c1cccc(C(F)(F)F)c1,inactive,–
CCC(CC)Nc1c([N+](=O)[O-])cc(C)c(C)c1[N+](=O)[O-],inactive,–
CC(C)=CC1C(C(=O)OCN2C(=O)C3=C(CCCC3)C2=O)C1(C)C (stereo not given),–,25 µM (active)
CC(C)[C@H](C(=O)O[C@H](C#N)c1cccc(Oc2ccccc2)c1)c1ccc(Cl)cc1,–,1.19 µM (active)
C#CCC1=C(C)C(OC(=O)C2C(C=C(C)C)C2(C)C)CC1=O (stereo not given),inactive,–

# Target: human AKT serine/threonine Kinase 2 (AKT2), AKT2 (gene 208) (UniProt P31751)
# Assay: NVS_ENZ_hAKT2: NovaScreen (NVS) Enzymatic Assay for human AKT serine/threonine Kinase 2 (AKT2) (AID 2283141)
# Summary of the method: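 Cell-free fluorescence/electrophoretic mobility shift readout of recombinant human AKT2 activity, 1 h after chemical dosing. Duplicate primary screen at 25 uM, then singleton concentration-response up to 50 uM; loss of signal versus DMSO baseline.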
# human AKT serine/threonine Kinase 2 (AKT2), AKT2 (gene 208), sequence (P31751 whole entry, looked up): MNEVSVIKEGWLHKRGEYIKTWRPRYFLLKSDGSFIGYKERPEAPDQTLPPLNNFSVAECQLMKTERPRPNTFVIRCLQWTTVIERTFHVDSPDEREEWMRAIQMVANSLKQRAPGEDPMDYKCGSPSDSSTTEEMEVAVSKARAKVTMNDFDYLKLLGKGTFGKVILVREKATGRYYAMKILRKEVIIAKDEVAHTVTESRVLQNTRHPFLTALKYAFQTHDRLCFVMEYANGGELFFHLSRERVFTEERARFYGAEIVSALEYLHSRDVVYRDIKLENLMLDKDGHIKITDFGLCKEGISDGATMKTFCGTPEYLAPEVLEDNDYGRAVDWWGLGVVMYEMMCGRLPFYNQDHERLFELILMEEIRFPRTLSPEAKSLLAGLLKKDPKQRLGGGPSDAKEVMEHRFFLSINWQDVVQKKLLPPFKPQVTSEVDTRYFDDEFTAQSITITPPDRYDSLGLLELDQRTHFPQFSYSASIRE
row,Compound,outcome
1,O=C(O)c1cc(Oc2ccc(C(F)(F)F)cc2Cl)ccc1[N+](=O)[O-],inactive
2,Nc1c(Cl)cc([N+](=O)[O-])cc1Cl,inactive
3,CSc1nc(NC(C)C)nc(NC(C)C)n1,inactive

# Target: human Aurora Kinase A - serine/threonine-protein Kinase 6 (AurA), AURKA (gene 6790) (UniProt O14965)
# Assay: NVS_ENZ_hAurA: NovaScreen (NVS) Enzymatic Assay for human Aurora Kinase A - serine/threonine-protein Kinase 6 (AurA) (AID 2283142)
# Summary of the method: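 Recombinant human AurA activity read by fluorescence after mobility-shift separation of product from substrate; 1 hour incubation. Chemicals first run in duplicate at 25 uM, then concentration series to 50 uM if over threshold; fitted relative to DMSO.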
# human Aurora Kinase A - serine/threonine-protein Kinase 6 (AurA), AURKA (gene 6790), sequence (O14965 whole entry, looked up): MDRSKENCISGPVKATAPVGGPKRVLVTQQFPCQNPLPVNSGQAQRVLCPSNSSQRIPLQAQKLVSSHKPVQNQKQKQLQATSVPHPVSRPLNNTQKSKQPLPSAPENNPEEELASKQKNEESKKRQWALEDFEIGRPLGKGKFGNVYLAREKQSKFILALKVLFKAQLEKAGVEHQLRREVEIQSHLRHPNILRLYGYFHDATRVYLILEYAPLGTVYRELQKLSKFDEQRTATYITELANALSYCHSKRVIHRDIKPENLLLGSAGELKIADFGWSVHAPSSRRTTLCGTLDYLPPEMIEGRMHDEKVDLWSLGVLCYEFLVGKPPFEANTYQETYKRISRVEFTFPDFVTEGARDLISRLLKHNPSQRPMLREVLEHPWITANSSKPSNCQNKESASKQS
Compound,outcome,AC50
S=C1NCCN1,inactive,–
CN(C)[C@@H]1C(=O)C(C(N)=O)=C(O)[C@@]2(O)C(=O)C3=C(O)c4c(O)cccc4[C@@](C)(O)[C@H]3[C@H](O)[C@@H]12,–,29.4 µM (active)
CC(C)[C@H](C(=O)O[C@H](C#N)c1cccc(Oc2ccccc2)c1)c1ccc(Cl)cc1,inactive,–
